FEN1 inhibitor: inhibitors of human flap endonuclease 1. actives 0.35% (n = 390,000). Potency, µM (top dose mostly 114 µM), hits mostly inhibitors. AID 588795. P39748. Recombinant FEN1 flap cleavage, fluorescence, 15 min; note: nearly all actives have a fitted effect of over 65% in size
Target sequence (P39748 whole entry, looked up): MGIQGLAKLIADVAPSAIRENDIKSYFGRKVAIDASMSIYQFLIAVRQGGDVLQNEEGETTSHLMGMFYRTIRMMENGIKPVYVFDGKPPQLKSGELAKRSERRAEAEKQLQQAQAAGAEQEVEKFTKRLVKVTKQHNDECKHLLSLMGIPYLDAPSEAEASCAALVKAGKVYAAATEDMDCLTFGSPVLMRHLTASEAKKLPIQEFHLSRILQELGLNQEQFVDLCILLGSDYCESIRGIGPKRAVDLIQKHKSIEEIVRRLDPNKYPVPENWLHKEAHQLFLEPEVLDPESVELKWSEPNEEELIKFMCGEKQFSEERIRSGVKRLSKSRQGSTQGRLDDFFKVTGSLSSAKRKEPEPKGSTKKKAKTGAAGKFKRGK
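FEN1 at 10 nM, compound pretreatment for 15 min (room temperature), 50 nM final substrate to initiate; endpoint reads at 0 and 15 min; DMSO-only plates used as vehicle background.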
WRN inhibitor: blocks human WRN helicase. Potency, µM (top dose mostly 114 µM), actives largely listed as inhibitors. WRN helicase unwinding, fluorescent forked duplex, kinetic. Q14191. actives 0.46% (n = 360,000); note: nearly all actives have a fitted effect of over 55% in size
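Fluorescence dequenching readout, ex 525 nm/em 598 nm, kinetic mode: forked duplex DNA (100 nM final) with adjacent fluorophore and quencher unwound by WRN (20 nM final) with 2 mM ATP. Compound preincubation 15 min, room temperature.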
POLH inh: inhibitors of human DNA polymerase eta. Q9Y253. recombinant Pol eta, fluorescent DNA replication assay. Potency, µM (titrated, usually from 114 µM), actives largely listed as inhibitors. actives 1.2% (n = 390,000)
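Fluorescent replication assay: 50 nM final substrate added after a 15 min room-temperature compound preincubation with 10 nM enzyme. Signal taken at 0 min and again at 10 min.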
Pol kappa inh: inhibitors of human DNA polymerase kappa; Q9UBT6; purified Pol kappa, fluorescent DNA synthesis assay, 10 min; Potency, µM (highest dose often 107 µM), usual class: inhibitors; actives 0.53% (n = 400,000); AID 588579
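Pol kappa 10 nM + cpd, 15 min RT; start w/ substrate 50 nM final; fluorescence kinetic read, 0 and 10 min. Neg ctrl: buffer, no enzyme.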
POLB inh: blocks human DNA polymerase beta activity; Pol beta primer extension/strand displacement, fluorescence kinetic; P06746; AID 485314; Potency, µM (series often up to 114 µM), most hits filed as inhibitors; actives 1.3% (n = 340,000)
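Curves were derived by four-parameter Hill fits of normalized qHTS data. The kinetic fluorescent primer-extension read was taken at 0 and 10 min after 50 nM substrate, following a 15 min room-temperature preincubation of 10 nM enzyme with compounds.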
Pol iota inh: inhibitors of human DNA polymerase iota. Potency, µM (titrated, usually from 115 µM), most hits filed as inhibitors. actives 1% (n = 390,000). Pol iota fluorescent replication assay, 10 min
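Fluorescent replication assay read twice, at 0 min and 10 min after adding 50 nM (final) substrate. Enzyme (10 nM) and compounds were first incubated 15 min at room temperature; enzyme-free buffer wells were negative controls.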
A number is an active result; n = inactive; u = inconclusive; x = not tested or not shown; ! = not confirmed by another sample; [ ] = another dose, or the depositor's remark. This is a sample that favours compounds with a hit; in the whole collection about 2.4% have one here. Calls come from the whole dose curve; as a rule, active = well fitted curve in the direction sought with a large enough effect; inconclusive = small, poorly fitted or top-dose-only effect, or another doubt; inactive = no such curve, though single readings can be large; an effect the other way counts as inactive or inconclusive.

SMILES	FEN1 inhibitor	WRN inhibitor	POLH inh	Pol kappa inh	POLB inh	Pol iota inh
O=CN/C=C/c1cc(O)ccc1O	18µM	n	50µM	45µM	u	22µM
O=C(O)c1ccc(-c2nc(-c3ccccc3)c(-c3ccccc3)[nH]2)cc1	n	40µM	n	n	n	n
C=CCn1c2ccccc2c(=O)c2cc(C#Cc3ccsc3)ccc21	x	x	x	x	5.01µM	x
COc1ccc(OC)c(CNc2ncnc3c2nc2n3CCCC2)c1	n	x	n	n	n	n
CCn1c(C)cc(/C=C2/NC(=O)N(CC(=O)Nc3cccc(C)c3)C2=O)c1C	n	n	n	n	n	n
CCN(c1ccccc1)S(=O)(=O)c1ccc2[nH]cc(C(=O)NCCOC)c(=O)c2c1	n	n	u	n	n	n
CC(C)[C@H](NS(=O)(=O)c1cccc(Cl)c1)C(=O)OCC(=O)NC(=O)CN1CCCC1=O	n	n	22µM	u	x	50µM
Cc1c(C(=O)O)cccc1-n1c(C)cc(/C=N/Nc2ccc([N+](=O)[O-])cn2)c1C	n	n[11.6 µM]	u	79µM	25µM	50µM
C[C@@H]1[C@H](c2ccccc2)OCCS(=O)(=O)N1Cc1ccc(Cl)cc1	n	x	x	n	x	n
CCOc1ccc(NC(=O)c2ccc3c(SCC(=O)O)c4c(nc3c2)CCCC4)cc1	n	n	u	n	n	n
CCn1c(C(=O)NCc2ccccc2Br)cc2oc3ccccc3c21	n	x	n	n	n	n
COc1cc(C(=S)N2CCCCC2)ccc1O	n	n	n	n	n	56µM
C/C(=N\NC(=O)Cc1cc(=O)[nH][nH]1)c1cccc([N+](=O)[O-])c1	n	n	n	n	n	7.1µM
CC(C)(C)OC(=O)NC(Cc1ccccc1)C(O)c1ccco1 (configuration not stated)	n	x	x	n	x	n
NC(=O)CN1CCN(C(=O)NC2CCCCC2)CC1	n	n	n	n	32µM	n
Cc1ccccc1NC(=O)c1nc(SCc2ccccc2F)ncc1Cl	n	x	x	n	x	n
O=C(O)/C(=C\c1cccc([N+](=O)[O-])c1)c1ccc(S(=O)(=O)N2CCCCC2)s1	n	n	u	n	25.1µM	u
O=c1[nH]c(-[n+]2ccccc2)c(/C=N/N=C(\[O-])c2ccccc2)s1	n	n	n	n	n	n
CCc1cccc2c(C(O)(c3c[nH]c4c(CC)cccc34)c3c[nH]c4c(CC)cccc34)c[nH]c12	n	x	x	n	x	n
CCCCCCCCCCCCCC[C@@H](O)[C@@H](O)[C@H](CO)NC(C)=O	x	x	x	n[12 µM]	x	x
CCOC(=O)c1cc2c(=O)n3ccccc3nc2n(Cc2ccco2)c1=NC(=O)c1ccc(OC)cc1	79.4µM!	n	n	u	n	22.4µM!
COc1cc(OC)c2c(O)c3c(c(-c4c5c(c(O)c6c(OC)cc(OC)cc46)CO[C@@H](C)[C@H]5O)c2c1)[C@H](O)[C@H](C)OC3	u	50.1µM	20µM	39.8µM	35.5µM	u
COc1cccc(/C=N/n2c(-c3n[nH]c4c3CCC4)n[nH]c2=S)c1O	n	n	n	n	n	n
COC(=O)c1ccccc1NC(=O)CCS(=O)(=O)c1ccc(Br)s1	n	n	n	n	n	n
COc1cc2c(NC3CCN(C)CC3)nc(N3CCCN(C)CC3)nc2cc1OCCCCN	10µM	x	x	79µM	x	20µM
SMILES	FEN1 inhibitor	WRN inhibitor	POLH inh	Pol kappa inh	POLB inh	Pol iota inh
COc1ccc(NC(=O)CCc2nnc3ccc(NCc4ccco4)nn23)cc1	n	n	n	n	n	n
CCN(CC)C(=O)c1sc2c(c1C)c(=O)n(CCc1ccccc1)c(=O)n2Cc1ccc(F)cc1Cl	n	x	n	n	n	n
Nc1ccccc1/C=C/c1ccnc2ccccc12	n	x	x	u	x	u
CC(=Nc1ccccc1N)c1c(C)cc(=O)n(O)c1O	x	x	x	n	x	x
O=[N+]([O-])c1ccc(N=Nc2c(Cl)cc(O)cc2Cl)cc1	n	n	n	n	n	n
O=c1oc2ccccc2c2c1C1O[C@](c3ccsc3)(Cc3ccccc31)O2	x	x	x	x	11.2µM	x
CN(C)CCOc1nc(-c2ccccc2)nc2c1oc1ccccc12	50.1µM	n	u	n	44.7µM	u
O=C1/C(=C\c2ccc(O)c(O)c2)SC(=S)N1Cc1ccccc1	u	11µM	n	n	u	22µM
CC(C)(C)C(=O)OCCNc1nc(-c2cccs2)nc2ccccc12	n	x	x	n	x	n
O=C(O)Cn1cnc2scc(-c3cccs3)c2c1=O	n	n	20µM	n	20µM	u
C/C=C(\C=C\[C@@H](C)C/C=C/CC/C=C/C=C\C[C@@H](OC)/C(C)=C\C=C(C)C)CC(=O)O	x	x	x	n	x	x
COc1ccc(/C=N/NC(=O)c2cc(-c3ccc4c(c3)OCO4)n[nH]2)cc1OC	n	n[11.6 µM]	u	u	4.5µM	u
O=C(CCN1CCCCC1)c1ccc2c(c1)OCCO2	n	n	n	n	n	u
CCC1Nc2ncnc(N3CCOCC3)c2N(Cc2ccccc2)C1=O (configuration not stated)	n	n	n	n	x	n
O=C1c2cc(O)cc(O)c2OC[C@@H]1c1ccc(O)c(O)c1	x	x	x	15µM	x	x
CC(=O)c1ccccc1S(=O)(=O)N1CCN(c2nc(-c3cccs3)nc3ccccc23)CC1	n	x	x	n	x	u
Cc1ccccc1C(=O)N/N=C/c1ccc([N+](=O)[O-])s1	n	n	n	n	n	u
CN(C)c1ccc(NC(=O)Cn2c(SCc3ccc(F)cc3)nc3cccnc32)cc1	n	x	n	n	18µM	n
CCOC(=O)c1ccc(NC(=O)Cn2ncc(Cl)c(Cl)c2=O)cc1	n	n	u	n	n	28µM
CN(Cc1ccco1)c1ncncc1-c1ccccc1C(F)(F)F	x	x	x	n	x	x
CC[C@H](C)NC(=O)c1ccc(Cn2c(=S)[nH]c3c([nH]c4ccc(OC)cc43)c2=O)cc1	n	n[11.6 µM]	18µM	n	u	u
CCCN(C)CCCOc1cc2nc(N3CCCN(C)CC3)nc(NC3CCN(C)CC3)c2cc1OC	28.2µM	x	x	n	x	u
Cc1ccc2occ(C3N[C@H](C(=O)O)CS3)c(=O)c2c1 (some centres not stated)	n	n	u	n	n	10µM
COC(=O)/C=C1\S/C(=N\N=C\CC(=O)OC)NC1=O	u	u	u	40µM	n	18µM
CC(C)(C)OC(=O)N1CCN(c2nc(-c3cccs3)nc3ccccc23)CC1	n	x	x	n	x	n
O=C(Cn1cnnn1)OCC(=O)c1ccc(Cl)s1	n	n[11.6 µM]	14.1µM	u	22.4µM	u
O=c1cc(-c2ccccc2)oc2c(O)c(O)ccc12	x	x	x	8.9µM	x	x
COc1ccccc1CNC(=O)c1oc2ccc3c(c2c1C)C(=O)CC(C)(C)O3	n	x	x	n	n	89µM
N#Cc1c(-c2ccc(Cl)cc2)cc(-c2cccs2)nc1SCC(=O)O	n	u	n	u	u	17.8µM
Cn1cccc1-c1cc(C(=O)N/N=C/c2ccc([N+](=O)[O-])cc2)[nH]n1	n	n	n	n	n	n
